From PubChem BioAssay (NCATS) come the findings set out here.

Values joined by “and” are separate entries in the source; they are usually repeats but may differ in a detail not shown here. Identical values can stand only once. Values without a mark were called inactive. Inconclusive results are not listed. Active and inactive are the calls of the source. Unless noted, calls come from the whole dose curve; as a rule, active = well fitted curve in the direction sought with a large enough effect; inconclusive = small, poorly fitted or top-dose-only effect, or another doubt; inactive = no such curve, though single readings can be large; an effect the other way counts as inactive or inconclusive.

Assay [1] can be described thus: qHTS assay for small molecule agonists of the antioxidant response element (ARE) signaling pathway measured by Nrf2-dependant transcriptional activity (AID 720636; active = well fitted curve in the direction sought with a large enough effect in the repeat runs; an effect the other way counts as inactive or inconclusive;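 note: HepG2 cells with an ARE-driven luciferase reporter; % of control where 0% means no effect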). The procedure, abridged: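 ONE-Glo luminescence, read 30 min after reagent addition at room temperature, reflected ARE reporter activity in HepG2 cells that had been incubated with compound for 16 hr at 37 C in 1% dialyzed FBS.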

Assay [2] is described as follows: qHTS assay for small molecule antagonists of the retinoid-related orphan receptor gamma (ROR-gamma) signaling pathway - cell viability counter screen (AID 720652; active = well fitted curve in the direction sought with a large enough effect in the repeat runs; an effect the other way counts as inactive or inconclusive;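 note: CHO reporter cells with doxycycline-induced ROR-gamma expression; series mostly up to about 92 µM; compound exposure lasted 16 hr before ATP read; % is set by controls: 0 for no effect and ±100 for the full control effect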). The procedure, abridged: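 Counter screen in CHO cells carrying TET-inducible ROR-gamma and an ROR response element-luciferase reporter; cells plated 5 hr, compound pinned, doxycycline added, then 16 hr at 37 C. Viability read as intracellular ATP by CellTiter-Glo luminescence.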
A general note: In qHTS, concentration-response curves come from the screen itself.

The nature of assay [3]: qHTS assay for small molecule agonists of the antioxidant response element (ARE) signaling pathway measured by Nrf2-dependant transcriptional activity - cell viability counter screen (AID 720653; active = well fitted curve in the direction sought with a large enough effect in the repeat runs; an effect the other way counts as inactive or inconclusive; note: % is set by controls: 0 for no effect and ±100 for the full control effect). As to conditions: ARE-bla HepG2 viability, CellTiter-Glo ATP luminescence, 16 h; active compounds read low. The procedure, abridged: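 ARE-bla HepG2 cells (2,000/well) rested 5 hrs at 37C/5% CO2, then exposed to compounds in DMSO for 16 hrs. Viability was read in the same wells as intracellular ATP by luminescence, 30 min at room temperature after reagent addition.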

The target in assay [4] is T1, Hexokinase-4 (Homo sapiens) + Glucokinase regulatory protein (Homo sapiens) (UniProt P35557+Q14397). As to the kind of experiment: qHTS assay for inhibitors of recombinant human GCK-GKRP interaction: Diaphorase-coupled assay (AID 743205). The procedure, abridged:
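Resorufin fluorescence (525/590 nm), read each minute over 30 min, reports GCK activity coupled via G6PDH and diaphorase. Reaction: 10 nM GST-GCK, 10 nM FLAG-GKRP, 5 mM glucose, 0.4 mM ATP, 0.15 mM NADP+, 0.1 mM resazurin.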

Assay [5] deals with T1, Hexokinase-4 (Homo sapiens) + Glucokinase regulatory protein (Homo sapiens). As to the kind of experiment: qHTS assay for inhibitors of recombinant human GCK-GKRP interaction: ADP-Glo assay (AID 743206).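 Note: plate controls were DMSO plus enzyme for no effect and no enzyme for full effect.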 The procedure, abridged: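 GST-GCK and FLAG-GKRP (15 nM each in the dispensed mix, with 2 uM S6P) react with 0.4 mM ATP and 5 mM glucose (final) in Hepes pH 7.6 for 60 min at room temperature. ADP is measured by ADP-Glo luminescence.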

For assay [6] the target is unchanged. As to the kind of experiment: qHTS assay for inhibitors of recombinant human GCK-GKRP interaction: HTRF assay (AID 743207).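 Note: 0% = DMSO with GCK present and -100% = DMSO wells lacking GCK.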 The procedure, abridged: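 HTRF read-out (ex 320 nm; 615/665 nm emission) after 60 min RT equilibration of 5 nM GST-GCK, 5 nM FLAG-GKRP, 2 uM S6P, compound and anti-FLAG/anti-GST detection antibodies; signal normalized between DMSO wells with and without GCK.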

Assay [7] in a line: qHTS assay for cell viability of HEK293 cells (AID 743288). Note: % is set by controls: 0 for no effect and ±100 for the full control effect; nearly all actives have a fitted effect of over 50% in size. As to conditions: ATP luminescence (CellTiter-Glo), 18 h; max response: active compounds read low. The procedure, abridged: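 Environmental chemicals tested in qHTS format against parental HEK293 cells; 18 h treatment, 37 C; read-out ATP luminescence (CellTiter-Glo), 30 min RT development.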
Assay [8] is described as follows: qHTS assay for cell viability of the p53RE-bla HCT-116 cell line (AID 743292). Note: % is set by controls: 0 for no effect and ±100 for the full control effect; nearly all actives have a fitted effect of over 55% in size. The method in brief: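 After plating at 4,000 cells per well and a 5 h rest at 37 C, HCT-116 cells carrying p53RE-bla received test chemicals in DMSO. Sixteen hours later at 37 C, CellTiter-Glo was added and luminescence recorded following 30 min at room temperature.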
Assay [9] in a line: qHTS Assay for Identifying Gametocytocidal Compounds (AID 743244).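 For max response: % is set by controls: 0 for no effect and ±100 for the full control effect; actives lower the fluorescent signal which means gametocytes are killed.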 Note: potency is the fitted concentration of half-maximal effect. As to conditions: P. falciparum 3D7 stage III-V gametocytes, alamarBlue, 72 h; max response: active compounds read low. The procedure, abridged:
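Late gametocytes (III–V), P. falciparum 3D7; 72 h drug, then 24 h alamarBlue; resazurin reduction read by fluorescence.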

T1 sequence (P35557 whole entry, looked up): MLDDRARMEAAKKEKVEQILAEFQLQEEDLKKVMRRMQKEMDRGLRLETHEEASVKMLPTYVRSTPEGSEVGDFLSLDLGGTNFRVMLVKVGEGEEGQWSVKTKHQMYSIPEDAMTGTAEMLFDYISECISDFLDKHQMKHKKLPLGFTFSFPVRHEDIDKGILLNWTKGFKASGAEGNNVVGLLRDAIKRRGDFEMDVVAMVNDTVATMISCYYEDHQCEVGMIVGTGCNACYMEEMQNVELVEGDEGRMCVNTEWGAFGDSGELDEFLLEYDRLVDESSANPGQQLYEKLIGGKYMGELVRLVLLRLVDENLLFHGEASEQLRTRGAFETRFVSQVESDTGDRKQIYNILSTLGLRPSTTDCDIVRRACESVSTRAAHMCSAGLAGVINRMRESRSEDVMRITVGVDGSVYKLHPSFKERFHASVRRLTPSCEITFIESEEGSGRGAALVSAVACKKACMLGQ
T1 sequence (Q14397 whole entry, looked up): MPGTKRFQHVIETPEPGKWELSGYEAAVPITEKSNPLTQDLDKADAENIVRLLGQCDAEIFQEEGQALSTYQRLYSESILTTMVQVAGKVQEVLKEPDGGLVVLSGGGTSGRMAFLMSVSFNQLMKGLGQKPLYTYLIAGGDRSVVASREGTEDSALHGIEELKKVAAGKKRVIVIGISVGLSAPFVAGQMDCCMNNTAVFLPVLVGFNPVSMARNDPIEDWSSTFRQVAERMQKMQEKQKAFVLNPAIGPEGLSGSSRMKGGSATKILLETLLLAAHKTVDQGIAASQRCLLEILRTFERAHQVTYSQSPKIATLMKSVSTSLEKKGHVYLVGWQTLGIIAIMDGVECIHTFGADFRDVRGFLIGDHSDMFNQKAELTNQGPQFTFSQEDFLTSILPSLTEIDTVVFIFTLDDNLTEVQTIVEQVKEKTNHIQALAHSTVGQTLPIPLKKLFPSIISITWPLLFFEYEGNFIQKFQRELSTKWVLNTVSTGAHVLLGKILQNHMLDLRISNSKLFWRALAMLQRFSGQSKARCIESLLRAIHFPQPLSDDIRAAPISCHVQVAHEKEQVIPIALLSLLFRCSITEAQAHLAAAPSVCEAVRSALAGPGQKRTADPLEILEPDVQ

Take `NC(N)=NC(=O)c1nc(Cl)c(N)nc1N`: the result in assay [1], in [2], in assay [4], in assay [5] and in [6] was inactive. Also, the max response in assay [3] is -15%; in assay [7] it was -10.2%. Besides, in assay [8], the Potency entry was “inactive”.

In the case of `Cc1oncc1C(=O)Nc1ccc(C(F)(F)F)cc1`, the result in [4], in assay [5] and in [6] was inactive. For the same compound, in assay [9], the max response is 50.5% and -6.39% and -7.89%.

Consider `OC(CN1CCC(Cc2ccc(F)cc2)CC1)c1ccc(Cl)cc1` (configuration not stated), for which the outcome in assay [4], in [5] and in assay [6] was inactive. Also, the Potency in assay [9] is 7.43 µM (active).

For the compound `O=NN(CCCl)C(=O)NCCCl`, the call in assay [1], in [4], in assay [5] and in [6] was inactive. For the same compound, the max response is -0.208% in [3]; 10.6% and 5.39% in assay [9]; -8.57% in [7]. Also, the Potency entry in assay [8] was “inactive”.

For `C[C@]12CCC(=O)C=C1CC[C@@H]1[C@@H]2[C@@H](O)C[C@@]2(C)[C@H]1CC[C@]2(O)C(=O)CO`, the compound was classed as inactive in [1], in assay [4], in assay [5] and in [6]. Moreover, the max response is -2.33% in assay [3]; 5.84% and 30.7% in [9]; -17.5% in [7]. Also, the Potency entry in assay [8] was “inactive”.

`Cc1c(C)c2c(c(C)c1O)CCC(C)(COc1ccc(CC3SC(=O)NC3=O)cc1)O2` (configuration not stated): the compound was called inactive in assay [1]. Besides, the max response is 5.17% in assay [3]; 13.5% and 17.4% in assay [9]; -10.3% in assay [7].

For `CNC[C@H](O)c1cccc(O)c1`, the compound was classed as inactive in assay [1], in assay [4], in assay [5] and in assay [6]. The max response in assay [3] was -6.42%; in assay [9], -1.17% and 7.6%; in assay [7], -12.3%. For the same compound, the Potency entry in assay [8] is “inactive”.

As to `NC[C@H](O)c1ccc(O)c(O)c1`, the compound was called inactive in assay [1], in assay [4], in assay [5] and in [6]. In addition, the max response in [3] was -7.71%; in assay [9], 20.6% and 26.6%; in assay [7], -4.13%. The Potency entry in assay [8] was “inactive”.
